Sampled rows, rich in hits. Any-hit rate of the full collection: about 7.9%.
KB-3-1 cytotox: KB-3-1 parental cell cytotoxicity; KB-3-1 viability, CellTiter-Glo ATP luminescence, 72 h; Potency, µM (top dose mostly 46.1 µM), actives largely listed as cytotoxic; 400,000 compounds, 1.4% hits; AID 1347075; further: nearly all actives have a fitted effect of over 60% in size
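Multi-concentration cytotoxicity screen in KB-3-1 cells grown in DMEM lacking phenol red with 10% FBS. After 72 h at 37 °C with compound, ATP-dependent luminescence was recorded.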
HT1080NT lethal: kills 2HG-producing HT-1080-NT fibrosarcoma cells | HT-1080-NT fibrosarcoma viability, CellTiter-Glo ATP luminescence, 48 h | Potency, µM (series often up to 46.1 µM), actives largely listed as cytotoxic | 360,000 compounds, 1.6% hits;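 further: NT is the 2HG producing partner of a matched IDH1 knockdown line; nearly all actives have a fitted effect of over 55% in size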
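HT-1080-NT; 750 cells/well; 5% FBS RPMI; 48 h compound, 37 degrees C; CellTiter-Glo luminescence; curve fitting and curve-class assignment.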
KB-V1 MDR tox: kills drug-selected multidrug resistant KB-V1 cells; KB-V1 MDR cells viability, CellTiter-Glo, 72 h; 400,000 compounds, 3.4% hits; Potency, µM (top dose mostly 46.1 µM), actives largely listed as cytotoxic; AID 1347076; further: nearly all actives have a fitted effect of over 60% in size
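Cytotoxicity via CellTiter-Glo luminescence after 72 h compound exposure at 37 degrees C. Cells: drug-selected KB-V1 line, DMEM phenol-red free plus 10% FBS. Compounds tested at multiple concentrations; normalized data fitted to concentration-effect curves.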
MCF10A rerep: induces DNA re-replication in MCF 10a normal breast cells; MCF 10A DNA re-replication, Hoechst nuclear intensity, 48 h; Potency, µM (top dose mostly 46.1 µM), hits mostly activators; 350,000 compounds, 2.9% hits; AID 624296; further: nearly all actives have a fitted effect of over 50% in size
HT1080 IDH1KD tx: kills HT-1080 cells with IDH1 knockdown; HT-1080 IDH1 knockdown viability, ATP luminescence, 48 h; 360,000 compounds, 2% hits; Potency, µM (highest dose often 46.1 µM), actives largely listed as cytotoxic
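After a 2 h attachment period, IDH1KD HT-1080 cells took pin-transferred compound for 48 h at 37 °C; ATP-based luminescence after 10 min room-temperature reagent incubation reported viability.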
SW480 rerep: induces DNA re-replication in SW480 colon adenocarcinoma cells; SW480 DNA re-replication, Hoechst DNA content imaging, 48 h; Potency, µM (series often up to 46.1 µM), usual class: activators; 340,000 compounds, 1.8% hits; further: nearly all actives have a fitted effect of over 55% in size
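DNA re-replication was detected as more nuclei of elevated Hoechst intensity after 48 hr exposure to compound (23 nL pinned per well of 250 cells).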
Of the large screens only hits and unclear results are named; the others gave an inactive call; ! = not active in a repeat. The call rests on the fitted dose curve; in most records, active means well fitted curve in the direction sought with a large enough effect; inconclusive means small, poorly fitted or top-dose-only effect, or another doubt; inactive means no such curve, though single readings can be large; an effect the other way counts as inactive or inconclusive.

COc1ccccc1OCCOCCOc1ccc(C)cc1[N+](=O)[O-]	KB-V1 MDR tox 13µM
CC(=O)Nc1ccc(NC(=O)Cn2cnc3c(nnn3Cc3ccc(F)cc3)c2=O)cc1	none
CCN(C[C@H]1N[C@@](Cc2ccccc2)(C(=O)OC)[C@H]2C(=O)N(C)C(=O)[C@@H]12)C(=O)Nc1ccc(Cl)cc1	SW480 rerep inconclusive
NCC(=O)NCC(=O)OCc1ccccc1	MCF10A rerep 1µM
CC1CCCCN1c1nc(-c2ccncc2)nc2ccccc12 (stereo not given)	HT1080NT lethal inconclusive, KB-V1 MDR tox inconclusive, MCF10A rerep inconclusive, HT1080 IDH1KD tx 29µM, SW480 rerep inconclusive
COC(=O)c1ccccc1NC(=O)Cn1c(=O)n(Cc2ccc(C(=O)NCc3ccc4c(c3)OCO4)cc2)c(=O)c2ccccc21	none (no result: HT1080NT lethal, MCF10A rerep, HT1080 IDH1KD tx, SW480 rerep)
O=C(OCn1ncc(Br)c(Br)c1=O)c1ccc(F)cc1	KB-3-1 cytotox 3.3µM, HT1080NT lethal 21µM, KB-V1 MDR tox 5.2µM, MCF10A rerep 4.6µM, HT1080 IDH1KD tx 12µM, SW480 rerep 4.1µM
CC(=O)NC1=C(C#N)C(c2ccccc2)c2c(ccc3ccccc23)O1 (stereo not given)	KB-3-1 cytotox 18µM, HT1080NT lethal inconclusive, KB-V1 MDR tox 6.5µM, MCF10A rerep 1.8µM, HT1080 IDH1KD tx 15µM, SW480 rerep inconclusive
O=C(NCc1ccco1)c1cc(C(=O)C2CCCCC2)c[nH]1	KB-V1 MDR tox 10.3µM
CCOC(=O)c1c(-c2ccc(OC)cc2)csc1NC(=O)CSc1nnc(C)c(=O)[nH]1	MCF10A rerep inconclusive
CCOc1ccc(C(=O)COC(=O)Cn2[nH]c(=O)c3ccccc3c2=O)cc1	none (no result: MCF10A rerep, SW480 rerep)
c1ccc2c(c1)OCC(CNc1ncnc3sccc13)O2 (stereo not given)	KB-3-1 cytotox 1.64µM, HT1080NT lethal 0.731µM, KB-V1 MDR tox inconclusive, HT1080 IDH1KD tx 1.16µM
COCCNC(=O)/C(C#N)=C/c1cccc(/C=C(\C#N)C(=O)NCCOC)c1	KB-3-1 cytotox inconclusive, HT1080NT lethal inconclusive, MCF10A rerep 21µM, HT1080 IDH1KD tx inconclusive, SW480 rerep inconclusive
COC(=O)c1cc(NC(=O)c2sc3ncn(Cc4cccc(F)c4)c(=O)c3c2C)cc(C(=O)OC)c1	none (no result: HT1080NT lethal, MCF10A rerep, HT1080 IDH1KD tx, SW480 rerep)
CCCCCCCCN1[C@@H](CC(=O)OC)c2cc(C(F)(F)F)ccc2S1(=O)=O	KB-V1 MDR tox inconclusive
C=CCn1c(CNC(=O)c2cccs2)nnc1SCC(=O)c1ccc(Br)cc1	KB-V1 MDR tox 15µM, HT1080 IDH1KD tx inconclusive
Cc1ccc(NC(=O)c2ncn(CC(=O)NCc3ccc4[nH]ccc4c3)n2)cc1C	none
Cc1cc(C)cc(OCCNC(=O)c2cc(S(=O)(=O)N3CCOCC3)ccc2F)c1	KB-3-1 cytotox 23µM, HT1080NT lethal inconclusive, KB-V1 MDR tox inconclusive, HT1080 IDH1KD tx inconclusive, SW480 rerep inconclusive
O=NCc1ccc([N+](=O)[O-])o1	none (no result: KB-3-1 cytotox, HT1080NT lethal, KB-V1 MDR tox, HT1080 IDH1KD tx)
CN1CCN(C2Cc3ccccc3Sc3cc(C(F)(F)F)ccc32)CC1 (stereo not given)	HT1080NT lethal 16µM, MCF10A rerep inconclusive, HT1080 IDH1KD tx 21µM, SW480 rerep inconclusive
Cc1nc([N+](=O)[O-])cn1CC(=O)c1ccc2c(c1)OCCO2	none (no result: HT1080NT lethal, MCF10A rerep, HT1080 IDH1KD tx, SW480 rerep)
O=[N+]([O-])c1cccc2nc3ccccc3c(NCCCn3ccnc3[N+](=O)[O-])c12	HT1080NT lethal inconclusive, KB-V1 MDR tox 0.73µM, MCF10A rerep inconclusive, HT1080 IDH1KD tx 0.082µM, SW480 rerep inconclusive
O=P(OC1CCCCC1)(OC1CCCCC1)C(O)c1ccccc1 (stereo not given)	KB-V1 MDR tox 9.2µM
COC(=O)[C@@]12C[C@@H](CC(=O)NCC3CCCCC3)C(=O)N(CCc3ccc(OC)c(OC)c3)C1=CCC(C)(C)C2	HT1080NT lethal inconclusive, KB-V1 MDR tox inconclusive, HT1080 IDH1KD tx inconclusive (no result: MCF10A rerep, SW480 rerep)
COC(=O)c1c(NC(=O)COc2ncnc3ccccc23)sc(C)c1C	KB-V1 MDR tox 15µM
Cn1nnnc1SCC(=O)Nc1ccccc1-c1ccccc1	none
COc1ccc(C2=NN(C(=O)c3ccncc3)C(c3ccccc3O)C2)cc1 (stereo not given)	none
CC(C)c1cc(-c2nc(-c3ccccc3)no2)n[nH]1	none (no result: HT1080NT lethal, MCF10A rerep, HT1080 IDH1KD tx, SW480 rerep)

Screens deposited in PubChem BioAssay by National Center for Advancing Translational Sciences (NCATS).
